Assay results as given in PubChem BioAssay (NCATS).
Records with an inconclusive call do not appear. Calls of active or inactive are those of the source. Calls follow the shape of the dose curve; as a rule, active = well fitted inhibition curve with a large enough effect; inconclusive = small, poorly fitted or top-dose-only effect; inactive = flat fitted curve, though single readings scatter.

Target: Calcium and integrin-binding protein 1 (Homo sapiens) (UniProt Q99828)
Assay: Primary qHTS for Identification of Calcium Integrin Binding Protein 1 (CIB1) Competitor (AID 1508620);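 also: GST tagged CIB1 binding a fluorescein labelled alphaIIb integrin peptide tracer; top concentration of the series differs between compounds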
Settings: CIB1-GST / FITC-alphaIIb peptide fluorescence polarization; series mostly up to 114 µM; activity change, negative = inhibition: at the top concentration
How it was run: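 Fluorescence polarization competition: CIB1-GST (1 uM final) preincubated with compound 15 min at room temperature, then FITC-labeled alphaIIb peptide (100 nM final) added for another 15 min. Polarization read at Ex 480/Em 540.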
% is scaled to controls: 0 for no effect and ±100 for the full control effect.

Calcium and integrin-binding protein 1 (Homo sapiens), sequence (Q99828 whole entry, looked up): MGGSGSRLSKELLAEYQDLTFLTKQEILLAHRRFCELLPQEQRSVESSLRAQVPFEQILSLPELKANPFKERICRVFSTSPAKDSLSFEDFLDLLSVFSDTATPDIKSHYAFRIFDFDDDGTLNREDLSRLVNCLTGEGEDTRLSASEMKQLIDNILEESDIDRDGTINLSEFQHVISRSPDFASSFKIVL

SMILES | activity change, negative = inhibition
CC(C)O[C@@H]1O[C@H](CO)[C@@H](O)[C@H](O)[C@H]1O | -3.84% (inactive)
CC(C)=CCC(O)/C(C)=C/CO[C@@H]1O[C@H](CO)[C@@H](O)[C@H](O)[C@H]1O (stereo not given in full) | 6.41% [at 57.7 µM] (inactive)
COc1cc2c(cc1O)[C@H](c1ccc(O[C@@H]3O[C@H](CO)[C@@H](O)[C@H](O)[C@H]3O)c(OC)c1)[C@@H](CO)[C@](O)(CO)C2 | 2.67% [at 57.7 µM] (inactive)
Cc1csc(NC(=O)c2ccc(COc3cccc(Cl)c3)o2)n1 | -0.402% (inactive)
O=C(O)CC(=O)OC[C@H]1O[C@@H](Oc2ccc3c(c2)OC[C@H]2c4cc5c(cc4O[C@@H]32)OCO5)[C@H](O)[C@@H](O)[C@@H]1O | -3.56% [at 57.7 µM] (inactive)
CC(Nc1ncnc2nc[nH]c12)c1cc2cccc(Cl)c2c(=O)n1-c1ccccc1 (stereo not given) | 2.89% (inactive)
O=C(Nc1ccc(S(=O)(=O)Nc2ccccc2Cl)c(Cl)c1)c1ccccn1 | -10.1% (inactive)
CC12CCC(OC3OC(CO)C(O)C(OC4OC(CO)C(O)C(O)C4O)C3O)CC1CCC1C2CCC2(C)/C(=C3/COC(=O)C3)CCC12O (stereo not given) | -0.572% [at 30.2 µM] (inactive)
C=C1C[C@]23C[C@H]1CC[C@H]2[C@@]12CC[C@H](O)[C@@](C)(C(=O)O1)[C@H]2[C@@H]3C(=O)O | 1.36% [at 57.7 µM] (inactive)
C=C(C)C1CCC(C)C12CC(O)C1(C)OC1C2OC(=O)C(N)CCC(=O)O (stereo not given) | -1.79% [at 57.7 µM] (inactive)
